Compound activity (PubChem)
D3 antag: qHTS of D3 Dopamine Receptor Antagonist: qHTS; D3R cells, DiscoveRx beta-arrestin luminescence, antagonist mode; hits give low values; max response, negative = inhibition, %; actives 2.5% (n = 360,000); in the data active means max response below about -50%; inconclusive means no clear call, values can overlap the other calls; further: on the % scale 0 is the no-effect control and ±100 the full control effect
Target sequence (P35462 whole entry, looked up): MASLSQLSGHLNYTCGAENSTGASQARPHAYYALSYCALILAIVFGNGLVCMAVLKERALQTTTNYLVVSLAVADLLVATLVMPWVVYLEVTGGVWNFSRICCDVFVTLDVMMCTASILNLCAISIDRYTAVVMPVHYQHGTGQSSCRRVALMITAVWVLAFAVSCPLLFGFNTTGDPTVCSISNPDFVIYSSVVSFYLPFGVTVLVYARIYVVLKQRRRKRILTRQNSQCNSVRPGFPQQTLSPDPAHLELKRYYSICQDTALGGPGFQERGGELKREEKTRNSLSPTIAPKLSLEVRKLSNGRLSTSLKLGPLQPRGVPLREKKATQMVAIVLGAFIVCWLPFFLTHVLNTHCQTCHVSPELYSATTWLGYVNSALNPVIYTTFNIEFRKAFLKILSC
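Cells expressing the human receptor were seeded at 1500 cells/well, incubated overnight at 37 degrees C in 5% CO2, then exposed to library compounds with dopamine controls for 90 minutes at 37 degrees C before luminescent detection.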
MCF10A rerep: A quantitative high throughput screen for small molecules that induce DNA re-replication in MCF 10a normal breast cells. actives 2.9% (n = 350,000). Potency, µM (titrated, usually from 46.1 µM), inactives show top-dose activity, positive = re-replication, actives largely listed as activators. MCF 10A DNA re-replication, Hoechst nuclear intensity, 48 h. AID 624296, 2012; further: potency means the concentration at half of the fitted maximal effect; % of control where 0% means no effect; nearly all actives have a fitted effect of over 50% in size
SW480 rerep: A quantitative high throughput screen for small molecules that induce DNA re-replication in SW480 colon adenocarcinoma cells. SW480 DNA re-replication, Hoechst DNA content imaging, 48 h. Potency, µM (series often up to 46.1 µM), without a hit: at the top dose re-replication activation, most hits filed as activators. actives 1.8% (n = 340,000). AID 624297, 2012; further: potency means the concentration at half of the fitted maximal effect; % of control where 0% means no effect; nearly all actives have a fitted effect of over 55% in size
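Hoechst fluorescence of nuclei (405 nm excitation, 500-530 nm emission) measured by plate-scanning imager after 48 hr compound exposure at 37 C; re-replication scored as increased number of nuclei with elevated intensity.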
KB-3-1 tox: qHTS assay for MDR1-selective chemotherapeutics: Primary screen using the parental adenocarcinoma cell KB-3-1 | KB-3-1 viability, CellTiter-Glo ATP luminescence, 72 h | Potency, µM (series often up to 46.1 µM), hits mostly cytotoxic | actives 1.4% (n = 400,000); further: potency means the concentration at half of the fitted maximal effect; on the % scale 0 is the no-effect control and ±100 the full control effect; nearly all actives have a fitted effect of over 60% in size
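Parental KB-3-1 adenocarcinoma cells in phenol-red-free DMEM with 10% FBS were pin-treated with compounds at several concentrations, incubated 72 h at 37 °C, and viability read by CellTiter-Glo luminescence; concentration-effect curves were fitted after normalization.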
KB-V1 cytotox: qHTS assay for MDR1-selective chemotherapeutics: Primary screen using the drug-selected MDR subline cells KB-V1 | KB-V1 MDR cells viability, CellTiter-Glo, 72 h | Potency, µM (series often up to 46.1 µM), actives largely listed as cytotoxic | actives 3.4% (n = 400,000); further: potency means the concentration at half of the fitted maximal effect; on the % scale 0 is the no-effect control and ±100 the full control effect; nearly all actives have a fitted effect of over 60% in size
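Following 72 h at 37 degrees C with compound, KB-V1 cell viability was read by CellTiter-Glo luminescence, medium being phenol-red-free DMEM plus 10% FBS; concentration-response parameters came from normalized, curve-fitted qHTS data.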
DRD3 agonist: qHTS of D3 Dopamine Receptor Agonist: qHTS | D3R DiscoveRx beta-arrestin cells, luminescence, 90 min | max activation, % | actives 0.58% (n = 410,000); in the data active means max activation above about 30%; further: 0% is about no effect
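Agonist mode: compounds and dopamine controls were applied to plated cells for 90 min at 37 degrees C after an overnight attachment at 1500 cells/well. Luminescent read-out followed 30 - 60 minutes at room temperature with DiscoveRx detection reagent.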
* marks the source's active call; other numbers are inactive results; i = inactive; ? = inconclusive; . = no result given; [ ] = another dose, or the depositor's remark. Only some compounds are listed: those with a hit (about 8.9% of all), similar ones and a draw of the others. Unless noted, the call rests on the fitted dose curve; in most records, active means well fitted curve in the direction sought with a large enough effect; inconclusive means small, poorly fitted or top-dose-only effect, or another doubt; inactive means no such curve, though single readings can be large; an effect the other way counts as inactive or inconclusive.

SMILES	D3 antag	MCF10A rerep	SW480 rerep	KB-3-1 tox	KB-V1 cytotox	DRD3 agonist
Cc1ccc2oc(C(=O)NCc3ncc(C)[nH]3)c(C)c2c1	-28.0	?	16.4µM*	10.3µM*	?	-13.8
O=C(NCc1ccccn1)c1c(O)c2cccc3c2n(c1=O)CC3	-56.3*	3.1%	-4.5%[9.22 µM]	i	?	-4.3
COc1cccc(C(=O)NCCS(=O)(=O)N2CCCCCC2)c1	-25.6	0.6%	2.0%	i	11.6µM*	-1.4
COc1ccc2c(c1)[nH]c1c(=O)n(CCC3=CCCCC3)cnc12	-0.3	-2.9%	-7.6%	i	i	1.6
O=C(Oc1c(Cl)cc(Cl)c2cccnc12)c1ccco1	-123.6*	20.6µM*	?	?	2.06µM*	-4.0
O=C(Nc1cccc(Br)c1)c1ccc(CN2CCc3ccccc3C2)cc1	-56.0*	25.9µM*	18.4µM*	?	?	-16.4
O=C(Cc1ccccc1Cl)NNC(=O)Nc1ccccc1	24.5	0.4%	29.1µM*	i	i	4.2
Cc1ccccc1CNC(=O)Cc1ccc(NC(=O)N2CCCCc3ccccc32)cc1	.	.	.	i	i	2.7
COc1ccc(-c2onc3ccc(Br)cc23)cc1	7.8	3.4%	0.0%	i	i	2.2
OC[C@@H](O)[C@H](O)[C@H](O)[C@@H](O)CO	.	.	.	.	.	-8.2
COC(=O)c1cccc(NC(=O)NC(=O)c2ccc(Cl)cc2)c1	5.2	6.2%	18.4µM*	i	i	-8.1
COc1ccccc1NC(=O)CSc1nnc(-c2ccc(C)cc2)o1	-22.5	4.9%	-1.0%	?	i	-1.9
Cc1ccc(S(=O)(=O)NC(=O)Nc2ccc(N(C)C)cc2)cc1	-18.0	19.2%	7.31µM*	?	i	1.0
CCN(C(=O)CSc1nnc(-c2cc3occc3n2C)n1-c1ccccc1C)c1ccccc1	.	.	.	.	.	-1.5
CCOC(=O)c1c(NC(=O)c2cc(=O)c3c(C)cc(C)cc3o2)sc(C)c1C	.	.	.	i	i	2.1
C[C@H]1CN(S(=O)C(C)(C)C)[C@@H](CCO)/C1=C\CCO (stereo partly drawn)	6.9	?	-27.1%	i	i	-4.4
O=S(=O)(c1ccc(Cl)cc1)N1CCN=C1SCc1cccnc1	9.3	-1.7%	-2.4%	i	?	1.7
CN(C(=O)c1cccc(NC(=O)Cc2ccc(NC(=O)C3CCCN(C(=O)CCc4ccccc4)C3)cc2)c1)C1CCCC1 (stereo not drawn)	0.7	?	2.6%	6.51µM*	i	14.0
Cc1cccc(-c2nc3c4c(-c5ccccc5)c(-c5ccccc5)oc4ncn3n2)c1	.	.	.	i	i	-12.9
Cc1ccc(-c2csc3ncnc(Sc4nnc(CN5CCCCCC5=O)o4)c23)cc1	-68.7*	14.6µM*	?	11.6µM*	i	-3.0
CCCCc1ccc(NC(=O)CSc2nnc3[nH]c(=O)cc(C)n23)cc1	.	.	.	.	.	1.7
Cc1nc2sccn2c(=O)c1S(=O)(=O)Nc1cc(C(F)(F)F)ccc1Cl	.	.	.	i	i	8.4
CCOc1cc(Cl)c(S(=O)(=O)n2ccnc2)cc1Cl	.	.	.	i	?	6.2
COc1ccc(-n2c(Cc3ccccc3)nnc2SCc2nc(-c3cccs3)no2)cc1	.	.	.	i	i	-16.3
CCN(C#N)c1nc(NC(C)C)nc(NC(C)C)n1	15.4	21.9%	-8.6%	i	i	32.3*
SMILES	D3 antag	MCF10A rerep	SW480 rerep	KB-3-1 tox	KB-V1 cytotox	DRD3 agonist
CCn1c(COc2cccc(C)c2C)nnc1SCC(=O)N1CCN(c2ccc(OC)cc2)CC1	19.3	2.8%	-6.1%	14.6µM*	2.31µM*	9.2
O=[N+]([O-])c1ccc(NN=C(Oc2ccccc2)c2ccc([N+](=O)[O-])cc2)cc1	-5.4	.	.	?	i	-3.9
COc1ccc(CCn2c(C)cc(C(=O)CCl)c2C)cc1OC	-15.1	6.51µM*	5.8µM*	?	?	-5.7
CCN(C1CCCCC1)S(=O)(=O)CCNC(=O)c1ccccc1	-6.1	-1.2%	-5.0%	i	4.11µM*	0.7
Cc1nc2ccn(Cc3cccnc3)c(=O)c2cc1C(=O)NCc1ccc(Cl)cc1	.	.	.	?	i	-9.8
COCCn1c(SCC(=O)N2CCCCC2)nc2ccccc2c1=O	-26.6	-6.3%	-0.7%	i	4.11µM*	-13.9
COc1ccccc1C(=O)COC(=O)c1cc([N+](=O)[O-])ccc1N1CCOCC1	-17.8	1.9%	10.7%	i	?	-1.7
CCOCCCNC(=O)c1cc2c(=O)n3cccc(C)c3nc2s1	-14.3	21.3%	-19.5%	i	i	-4.8
COc1ccc(-c2c(S(=O)(=O)c3ccccc3)cnn2-c2ccccc2)cc1	10.2	-183.7%[0.0737 µM]	1.7%	?	23.1µM*	-1.1
COc1ccc(CN2CN=C(Nc3nc4ccccc4s3)NC2)cc1	9.1	2.6%	-6.3%	i	4.61µM*	-2.4
O=C(N/N=C/c1cc([N+](=O)[O-])cc([N+](=O)[O-])c1O)C(O)(c1ccccc1)c1ccccc1	-15.9	-2.2%	-1.0%	i	i	-5.6
Cc1ccc(NC(=O)CSc2nc(=O)n(Cc3cccnc3)c3c2CCC3)cc1F	.	.	.	i	i	1.5
COc1ccccc1/C=N/n1c(N)c(C(=O)NC2CCCCC2)c2nc3ccccc3nc21	?	10.3µM*	4.11µM*	i	i	2.8
CCC(=O)N/N=C/c1ccc(OS(=O)(=O)c2ccccc2)cc1	-1.4	-4.2%	-38.6%	i	i	-2.4
O=[N+]([O-])c1cc(Cl)cc(/C=N/Nc2nc3ccccc3s2)c1O	-60.2*	?	?	?	?	-17.5
CC1CCN(S(=O)(=O)c2cccc(C(=O)O)c2)CC1	-15.3	-5.8%	-12.6%	i	i	-2.2
Cc1ccc(S(=O)(=O)N2CCN(C(=O)COC(=O)/C=C/c3cccc([N+](=O)[O-])c3)CC2)c(C)c1	-24.8	4.6%	-3.2%	i	?	-1.3
